CRE Fsk mod: modulators of forskolin-stimulated CRE signaling in CHO cells; 71,000 tested, 2.5% active; Potency, µM (doses to about 38.2 µM), inactives show at the highest dose activity change, negative = inhibition, actives largely listed as activators; CHO CRE-bla reporter (cAMP response element driving beta-lactamase), forskolin EC10, beta-lactamase ratio; active means well fitted activation curve with a large enough effect in the signal ratio, with a control signal flat, not every such curve was filed as active; inconclusive means small, poorly fitted or top-dose-only effect, or effect the other way, or a change in a side signal; the % refers to the signal ratio; further: potency means the concentration at half of the fitted maximal effect; % of control where 0% means no effect
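Reporter-gene assay: CHO cells with beta-lactamase behind cAMP responsive elements, co-treated with compound and EC10 NKH 477 for 3 hours at 37 degrees Celsius. Activity came from the 460/530 nm CCF4 emission ratio.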
Peg3 imprint: inducers of genomic imprint erasure in mouse ES cells; Potency, µM (doses to about 60.7 µM), without a hit: at the top dose activity change, positive = activation, actives largely listed as activators; 110,000 tested, 0.02% active; mouse ES Peg3-LacZ reporter, beta-gal luminescence, 40 h; AID 1948; further: potency means the concentration at half of the fitted maximal effect
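Each well holds 300 Peg3LacZ-Neo (maternal) female ES cells incubated 40 h at 37C, 5% CO2. LacZ is measured by BetaGlo luminescence, with AC50 and maximum efficacy derived from dose-response curves.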
HBB splicing: modulators of hemoglobin beta chain splicing. HBB splicing reporter cell assay, activation; EGFP reporter with mutant IVS2-654 intron; response scale: normalised to 500 nM splice-correcting PNA. 65,000 tested, 0.06% active. Potency, µM (titrated, usually from 46.1 µM), for the others: at the top dose activation, usual class: activators; further: potency means the concentration at half of the fitted maximal effect; 0% is about no effect
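HeLa cells stably expressing EGFP interrupted by mutant beta-globin intron 2 (IVS2-654), 500/well in 2% FCS. Treated with compound for 2 days at 37C. Splicing correction scored as total well GFP intensity (488 nm excitation, 500-520 nm emission); 500 nM antisense PNA served as control.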
IkB sig inh: suppresses IkB signaling in ABC-DLBCL reporter cells; ABC-DLBCL IkBa-CBG/CBR dual luciferase ratio, 4 h; response scale: scaled: untreated 0%, proteasome inhibitor 100%; Potency, µM (titrated, usually from 57.1 µM), for the others: top-dose IkBa stabilization activation; 110,000 tested, 0.04% active; AID 445; active means well fitted curve in the direction sought with a large enough effect in the signal ratio, not every such curve was filed as active; inconclusive means small, poorly fitted or top-dose-only effect, or a change in a side signal; the % refers to the signal ratio;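 further: potency means the concentration at half of the fitted maximal effect; the direction sought is a rising ratio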
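Luminescence ratio of IκBα-fused green versus native red beetle luciferase in OCI-Ly3 cells, 4 h post-doxycycline with compound; red signal alone, scaled from basal (0%) to zero light (-100%), flagged nonspecific or cytotoxic effects.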
Epigenetic mod: derepresses silenced GFP locus in mouse C127i cells. mouse C127i GFP locus derepression, cytometry, 30 h. Potency, µM (top dose mostly 46.1 µM), for the others: top-dose GFP derepression (activation). 68,000 tested, 0.09% active. AID 597; further: % of control where 0% means no effect
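Murine C127i mammary cells carrying a silenced, stably integrated CMV-driven GFP reporter were treated with compound for 30 hours at 37 C. After PBS washes, GFP-positive cells were counted by laser-scanning microplate cytometry.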
The depositor's hits bear a star; u = inconclusive; x = not tested or not shown; [ ] = remark or other dose. The sample as a whole holds a higher share of hits than the screen did. Unless noted, the call rests on the fitted dose curve; in most records, active means well fitted curve in the direction sought with a large enough effect; inconclusive means small, poorly fitted or top-dose-only effect, or another doubt; inactive means no such curve, though single readings can be large; an effect the other way counts as inactive or inconclusive.

SMILES	CRE Fsk mod	Peg3 imprint	HBB splicing	IkB sig inh	Epigenetic mod
CN(C)c1ncc2ncc(=O)n(C3CC3)c2n1	u	-11%	0%	-1%[11.4 µM]	2%[9.22 µM]
CCc1nc(Nc2ccc(N3CCN(C(C)=O)CC3)cc2)c2oc3ccccc3c2n1	1.3µM*	-26%	-1%[0.369 µM]	u	-2%
CCCS(=O)(=O)N1CCc2cc(OC)c(OC)cc2C1	u	-21%	-1%	1%	3%
CCOC(=O)COc1cccc2c(=O)n(CC(=O)NCc3ccc4c(c3)OCO4)ccc12	13µM*	-8%	1%	-5%	x
Fc1cccc(Cl)c1CNCCSc1nnnn1-c1ccccc1	x	-11%[10.9 µM]	x	0%	x
COc1cc(/C=C\c2ccc(OC)cc2OC)cc(OC)c1	2µM*	-44%	x	1%	0%
COc1cccc(Cn2c(=O)c(C)nc3cnc(N4CCN(C)CC4)nc32)c1	u	-13%	2%	3%[11.4 µM]	8%[9.22 µM]
COc1cc2cc3c4c(cc(OC)c(OC)c4c2cc1OC)CCN3C	0.79µM*	-47%	x	3%[11.4 µM]	2%[9.22 µM]
O=C(Nc1ccc2oc(-c3ccccc3F)nc2c1)c1cncc(Br)c1	0.5µM*	u	4%	0%	-3%
CC(C)c1nc2oc3c(NCC4CCCO4)ncnc3c2c2c1COC(C)(C)C2 (centres undefined)	1µM*	-4%	7%[1.84 µM]	-1%	0%
O=c1oc2ccccc2c2nccnc12	0%	-5%	-2%	1%	-5%
COc1ccccc1CNC(=O)CCC1N=C2c3ccccc3N=C(SCC(N)=O)N2C1=O (centres undefined)	x	-10%[10.9 µM]	x	0%	x
CCN(CC)CCNC(=O)C1CCN(c2cc(C)nc3c(-c4ccc(Cl)cc4)c(C)nn23)CC1	x	-10%[10.9 µM]	x	1%	x
N#CCSc1ncnc2sc3c(c12)CCC3	13%	-6%	0%[57.5 µM]	0%	4%
CCOC(=O)c1cc(-c2ccc(F)cc2)n(CCC(=O)NCc2ccc(C)cc2)c1C	x	-18%[10.9 µM]	x	-4%	x
CCCC(=O)Nc1cc(-c2nn(C)c(=O)c3ccccc23)ccc1OC	13µM*	-20%	0%	8%	-3%
O=C(Nc1ccccc1)c1nc[nH]c1C(=O)O	x	-13%[10.9 µM]	x	-2%	x
CSc1cccc(NC(=O)c2ccc3c(c2)c(C)c(C)n3Cc2ccc(F)cc2)c1	x	-17%[10.9 µM]	x	0%	x
CCOC(=O)c1cnn(-c2ccccn2)c1N	u	-49%	-4%	11%	-1%
COc1ccc(-c2nn3c(-c4cccc(C)c4)nnc3s2)cc1OC	2µM*	-1%	2%[57.5 µM]	-3%	2%
COc1ccc(OC)c(-c2cc(C(=O)Nc3c(C)nn(Cc4ccccc4C)c3C)no2)c1	3.2µM*	-38%	-1%	2%	0%
COc1ccc(-c2nnc3sc(CN4C(=O)c5ccccc5C4=O)nn23)cc1	u	-6%	3%[57.5 µM]	-2%	6%
COc1ccc(OC)c(NC(=O)CSc2nc3ccccc3c(=O)n2CCNC(C)=O)c1	10µM*	-13%	2%	-1%	4%
CCc1cccc2nc3c(c([Si](CC)(CC)CC)c12)Cn1c-3cccc1=O	10µM*	-30%	3%	x	x
CCCCNC(=O)c1cc2c(=O)n3cccc(C)c3nc2n(Cc2ccccc2)c1=N	2.5µM*	-5%	0%[57.5 µM]	5%	6%
Cc1nc2ccccc2c2oc(C(=O)NC3CC3)cc12	7.9µM*	-7%	1%	-7%	0%
CC1Cc2nc(SCC(=O)Nc3nccs3)n(Cc3ccccc3)c(=O)c2S1 (centres undefined)	13µM*	-31%	1%	0%	x
CCCCn1c(NC(C)CC)nc2c1c(=O)[nH]c(=O)n2C (centres undefined)	10µM*	-9%	-4%[57.5 µM]	-3%	0%

Source: PubChem BioAssay (National Center for Advancing Translational Sciences (NCATS))
